# Measured potencies and affinities stand elsewhere. Activity calls are given as the source filed them.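 The calls were made as follows: active = compounds lowering HDL dye uptake whose fitted half-effect dose is at most twice the top valid dose; inconclusive = flat curve with moderate signal loss, or poor fit; inactive = the rest.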
# Target: Scavenger receptor class B member 1 (Mus musculus) (UniProt Q61009)
# Assay: inhibitors of SR-BI dependent HDL uptake, dose response, ldlA[mSR-BI] CHO cells, fluorescence plate reader, dry powder, set 9 (AID 623880)
# Conditions: DiI-HDL uptake fluorescence, 3 h; series mostly up to 35 µM
# Chain of Scavenger receptor class B member 1 (Mus musculus) (Q61009 whole entry, looked up): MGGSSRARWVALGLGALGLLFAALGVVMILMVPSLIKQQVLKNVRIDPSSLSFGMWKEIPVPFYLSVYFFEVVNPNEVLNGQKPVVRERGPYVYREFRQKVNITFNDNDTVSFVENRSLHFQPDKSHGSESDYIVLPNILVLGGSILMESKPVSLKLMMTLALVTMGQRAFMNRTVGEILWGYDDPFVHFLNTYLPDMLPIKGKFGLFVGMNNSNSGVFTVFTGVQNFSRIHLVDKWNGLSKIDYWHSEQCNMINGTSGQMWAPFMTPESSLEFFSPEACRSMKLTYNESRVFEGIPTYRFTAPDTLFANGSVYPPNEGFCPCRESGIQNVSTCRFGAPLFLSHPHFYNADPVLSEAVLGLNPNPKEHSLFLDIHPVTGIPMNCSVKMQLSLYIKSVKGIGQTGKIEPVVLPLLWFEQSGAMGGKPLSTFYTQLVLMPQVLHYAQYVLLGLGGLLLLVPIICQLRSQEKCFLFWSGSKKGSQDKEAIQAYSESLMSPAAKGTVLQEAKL
compound,measurement,value
Cc1ccc(OCc2cc(C(=O)N3CCCC(O)C3)no2)cn1 (stereo unspecified),outcome,inactive

# Source: PubChem BioAssay AID623880 (Broad Institute, 2012)
